Data on 30 molecules can be found in PubChem BioAssay (NCI).

Compounds without any hit were thinned out: in the full panel of roughly 83,000, 20% have a hit.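 Results are percent growth after 48 hours of single-concentration exposure. 100 means growth as in untreated cells, lower positive values show inhibition; negative values down to -100 show cell death.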 A number with no mark means an inactive call. Active and inactive are the calls of the source. Rule for the calls: active = growth percent below 10; inactive = the rest.

What all share (test): NCI-60 one-dose screen, 48 h (100 = growth as untreated, 0 = no growth, -100 = all killed)
What all share (conditions): 10 µM

Assay [1] deals with T-47D breast.
Assay [2] relates to BT-549 breast.
The test system of assay [3] is MDA-MB-435 melanoma.
Assay [4] relates to SW-620 colon.
Assay [5] concerns MCF7 breast.
The subject of assay [6] is HCT-116 colon.
Assay [7] deals with HCC-2998 colon.
The test system of assay [8] is KM12 colon.

For the molecule `COc1ccc(-c2nnc(COc3ccc(NC(=O)Nc4ccccc4)cc3F)o2)cc1`, the growth in assay [1] was 62.1%; in assay [2], 79.6%; in assay [3], 92.3%; in assay [4], 102%; in assay [5] it was 90.3%; in assay [6], 69.8%. The figures for the growth in assay [7] and in assay [8] were 103% and 68.5%, respectively.
Consider `Cc1ccc([P+](Cc2ccc([N+](=O)[O-])cc2)(c2ccc(C)cc2)c2ccc(C)cc2)cc1`, for which the growth in assay [1] was 7.03% (active); in assay [2] it was 17.2%; in assay [3], 6.06% (active); in assay [4], 45.2%; in assay [5], 29.7%; in assay [6], 22%. Further, the growth in assay [7] is 31.3%; in assay [8], 16%.
Regarding `Cn1c(N)c(N=Cc2ccccc2)c(=O)n(C)c1=O`, the growth in assay [1] was 108%; in assay [2] it was 102%; in assay [3], 114%; in assay [4] it was 107%; in assay [5], 103%; in assay [6], 92.8%. The growth in assay [7] is 104%; in assay [8], 115%.
For `COc1ccc(C(=O)n2nc(CC(=O)NCc3ccccc3)nc2N)cc1`, the growth in assay [1] was 105%; in assay [2], 102%; in assay [3], 109%; in assay [4], 105%; in assay [5] it was 99.1%; in assay [6], 99.5%. Moreover, the growth in assay [7] was 104%; in assay [8] it was 116%.
Consider `O=C(NCCc1nccs1)c1cnc2c(S)cccc2c1`, for which the growth in assay [1] was 10.8%; in assay [2], 48.1%; in assay [3], 26.4%; in assay [4], 4.05% (active); in assay [5] it was -3.22% (active); in assay [6] it was 2.16% (active). Besides, the growth is 35.5% in assay [7] and 19.6% in assay [8].
For the molecule `CCCc1c(C)nc2scc(-c3ccc(Cl)cc3)n2c1=O`, the growth in assay [1] is 86.5%; in assay [2] it was 98.3%; in assay [3], 108%; in assay [4] it was 109%; in assay [5], 95.2%; in assay [6] it was 99.1%. Besides, the growth is 106% in assay [7] and 98.2% in assay [8].
With `Nc1nc2c(nnn2C2CC(O)C(CO)O2)c(=O)[nH]1` (stereo not given), the growth was 49.8% in assay [1]; 61.5% in assay [2]; 41.1% in assay [3]; 33.1% in assay [4]; 37.4% in assay [5]; 49.5% in assay [6]. Also, the results for the growth in assay [7] and in assay [8] were 51.3% and 44.7%, respectively.
As for `CCOc1ccc2c(c1)CC[C@@H]1[C@@H]2CC[C@]2(C)[C@@H](O)[C@@H](O)C[C@@H]12`, the growth in assay [1] was 93.8%; in assay [2] it was 119%; in assay [3], 90.2%; in assay [4] it was 95.9%; in assay [5], 111%; in assay [6] it was 104%. In addition, the growth in assay [7] is 108%; in assay [8] it was 106%.
For `C=CCNCCCN1C(=O)c2ccc3c4c(ccc(c24)C1=O)C(=O)N(CCCNCC=C)C3=O`, the growth is -48.6% (active) in assay [1]; -82% (active) in assay [2]; -79% (active) in assay [3]; -54.1% (active) in assay [4]; -64.8% (active) in assay [5]; -16% (active) in assay [6]. Further, the results for the growth in assay [7] and in assay [8] were -85.9% (active) and -69.3% (active), respectively.
As for `CCOC(=O)c1cc2c(n1Cc1ccccc1)-c1oncc1CC2`, the growth in assay [1] is 93.8%; in assay [2] it was 92.7%; in assay [3] it was -27.4% (active); in assay [4], 32.9%; in assay [5] it was 80.3%; in assay [6], 89%. Further, the values for the growth in assay [7] and in assay [8] were 83.6% and 31.4%, respectively.
`CC(=O)OCC(COC(C)=O)(COC(C)=O)COC(C)=O`: the growth in assay [1] is -11.3% (active); in assay [2], 112%; in assay [3], 111%; in assay [4] it was 108%; in assay [5], 93.8%; in assay [6], 111%. The growth is 101% in assay [7] and 102% in assay [8].
As to `FC(F)(F)c1ccc(-c2cnc(Br)nc2NC2CCCCCC2)cc1`, the growth in assay [1] was 19.3%; in assay [2] it was 56.6%; in assay [3], 20.4%; in assay [4], 28.2%; in assay [5], 27.1%; in assay [6] it was 20.3%. Besides, the growth is 72.1% in assay [7] and 25% in assay [8].
`CC(C)/C(=N/O)c1ccccc1`: the growth is 114% in assay [1]; 111% in assay [2]; 107% in assay [3]; 114% in assay [4]; 107% in assay [5]; 109% in assay [6]. For the same molecule, the growth was 106% in assay [7] and 117% in assay [8].
As to `COc1ccc(-n2nnc3c(sc4ccccc43)c2=O)cc1`, the growth in assay [1] was 35.5%; in assay [2], 102%; in assay [3], 69%; in assay [4], 83.9%; in assay [5] it was 80.4%; in assay [6], 5.85% (active). Further, the growth in assay [7] is 74.9%; in assay [8], 70.2%.
As to `COc1cc(CSc2nc3ccc(Cl)cc3c(=O)n2-c2ccccc2)cc(OC)c1OC`, the growth in assay [1] is 71%; in assay [2], 92.8%; in assay [3], 24.4%; in assay [4], 79.7%; in assay [5], 76.9%; in assay [6], 61.8%. The growth is 80% in assay [7] and 49.8% in assay [8].
On to `O=S(=O)(NC1c2ccccc2Oc2ccccc21)c1ccccc1`, for which the growth was 82.3% in assay [1]; 91.6% in assay [2]; 107% in assay [3]; 97% in assay [4]; 91.5% in assay [5]; 84.9% in assay [6]. Also, the growth was 103% in assay [7] and 104% in assay [8].
With `CCc1ccc(-c2nnc(COc3ccc(-c4nc5cc(Cl)c(Cl)cc5[nH]4)cc3OC)o2)cc1`, the growth in assay [1] was 43.6%; in assay [2] it was 105%; in assay [3], 65.2%; in assay [4], 53%; in assay [5], 15.4%; in assay [6], 1.36% (active). The figures for the growth in assay [7] and in assay [8] were 82.8% and 44.1%, respectively.
Regarding `CCN1CCN(c2nc(NNC(=O)c3cccc(OC)c3)nc(N3CCN(C(c4ccccc4)c4ccccc4)CC3)n2)CC1`, the growth in assay [1] is 47.9%; in assay [2], 63.3%; in assay [3] it was 19.5%; in assay [4] it was 69.5%; in assay [5] it was 12.8%; in assay [6] it was 26.7%. For the same molecule, the growth is -16.4% (active) in assay [7] and 25.7% in assay [8].
Consider `O/N=C1\CCC2CCCCC2C1` (stereo not given), for which the growth in assay [1] was 94%; in assay [2], 105%; in assay [3], 104%; in assay [4], 109%; in assay [5], 93%; in assay [6], 103%. Also, the growth in assay [7] and in assay [8] was 106% throughout.
On to `C=CCc1cc(Nc2c3ccc(Cl)cc3nc3ccc(OC)cc23)cc(CN(CC)CC)c1O`, for which the growth is 0.233% (active) in assay [1]; 10.9% in assay [2]; 15.5% in assay [3]; 15.9% in assay [4]; 3.42% (active) in assay [5]; 5.97% (active) in assay [6]. Also, the growth in assay [7] was 24.2%; in assay [8], 11.7%.
For the molecule `COc1cc(-c2nc3ccccc3[nH]2)ccc1OCC(=O)N=Nc1c(O)[nH]c2ccccc12`, the growth was 32.6% in assay [1]; 104% in assay [2]; 79.1% in assay [3]; 64.8% in assay [4]; 28% in assay [5]; 31.6% in assay [6]. Besides, the growth is 96.1% in assay [7] and 27% in assay [8].
Consider `FC(F)(F)c1ccc(-c2ncc(-c3ccc(C(F)(F)F)cc3)c(NCc3cc(C(F)(F)F)cc(C(F)(F)F)c3)n2)cc1`, for which the growth in assay [1] was 28.1%; in assay [2] it was 79.4%; in assay [3], 68.3%; in assay [4], 59.7%; in assay [5], 54.9%; in assay [6], 24.4%. Besides, the growth in assay [7] is 77.2%; in assay [8] it was 44.7%.
In the case of `C=CCN1C(=O)/C(=C\c2ccc3c(c2)CCC3)SC1=S`, the growth was 91.5% in assay [1]; 93.5% in assay [2]; 109% in assay [3]; 104% in assay [4]; 103% in assay [5]; 99.8% in assay [6]. The growth was 106% in assay [7] and 104% in assay [8].
Turning to `O=C(c1ccccc1)C(Nc1ccccc1)c1ccccc1` (stereo not given), the growth in assay [1] is 76.5%; in assay [2] it was 94.4%; in assay [3], 102%; in assay [4], 97.6%; in assay [5] it was 101%; in assay [6], 87.1%. The results for the growth in assay [7] and in assay [8] were 101% and 93.4%, respectively.
With `CCc1cc2n(n1)-c1ncc(C(=O)OC)cc1Oc1ccccc1-2`, the growth was 75.8% in assay [1]; 111% in assay [2]; 103% in assay [3]; 106% in assay [4]; 97.4% in assay [5]; 90.5% in assay [6]. Moreover, the growth in assay [7] is 114%; in assay [8], 102%.
As for `Cn1cnc([N+](=O)[O-])c1/C=C1\Oc2ccc(Cl)cc2C1=O`, the growth in assay [1] is 85.1%; in assay [2], 109%; in assay [3], 86.2%; in assay [4], 72%; in assay [5], 40.2%; in assay [6] it was 22.4%. For the same molecule, the results for the growth in assay [7] and in assay [8] were 97.4% and 82.9%, respectively.
In the case of `COc1cc(Cn2c(-c3ccccc3)c(Cl)c3c2-c2oncc2CC3)cc(OC)c1`, the growth was 73.8% in assay [1]; 87.4% in assay [2]; -0.829% (active) in assay [3]; 15.8% in assay [4]; 102% in assay [5]; 47.5% in assay [6]. For the same molecule, the growth in assay [7] was 84.4%; in assay [8], 41.7%.
As to `CC(=O)[C@H]1CC[C@H]2[C@@H]3CC[C@@H]4CC=C(C=O)C[C@]4(C)[C@H]3CC[C@]12C`, the growth in assay [1] is 85.6%; in assay [2], 85.8%; in assay [3], 97.3%; in assay [4], 106%; in assay [5], 81.1%; in assay [6], 87%. The growth in assay [7] is 89.5%; in assay [8], 104%.
Consider `CC(C)OP(=O)(O)c1ncc(-c2ccc(C(F)(F)F)cc2)c(NC2CCCCCC2)n1`, for which the growth is 41.7% in assay [1]; 86.6% in assay [2]; 62.7% in assay [3]; 54.7% in assay [4]; 51.1% in assay [5]; 53.1% in assay [6]. Further, the growth in assay [7] was 89.8%; in assay [8], 48%.
On to `COc1ccc(OC)c([N+](=O)[O-])c1C=O`, for which the growth was 56.5% in assay [1]; 117% in assay [2]; 101% in assay [3]; 65.1% in assay [4]; 38.2% in assay [5]; 50.7% in assay [6]. In addition, the growth in assay [7] is 110%; in assay [8], 95.8%.
